The list is not random: actives were taken first. Their share in the collection is about 0.39%.
CCT chaperon mod: cytosolic chaperonin activity modulation; AID 651819; activity change, % (no concentration beside the values), hits read low; purified chaperonin ATPase assay, HTRF ADP detection, 30 min; 360,000 compounds, 0.3% hits; in the data active = activity change below about -30%
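We incubate TRiC, 40 or 20 nM final, with library compounds at 76 uM and 10 uM ATP for 30 min at 37 °C. ADP formed is detected with Transcreener HTRF reagents after 30 min at room temperature.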
Mm-Cpn inhibitor: M. maripaludis TRiC chaperonin inhibition; 330,000 compounds, 0.031% hits; purified Mm-Cpn ATPase, ADP Transcreener TR-FRET; Potency, µM (doses to about 76.9 µM), most hits filed as inhibitors; also: nearly all actives have a fitted effect of over 80% in size
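Compound-treated chaperonin, 25 nM final, turns over 10 uM ATP at 37°C for 30 min following a 10 min preincubation; ADP generated competes with ADP-d2 for Eu-cryptate antibody, lowering FRET.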
Anesthetic bind: binds horse apoferritin like a general anesthetic; Potency, µM (series often up to 77.5 µM), usual class: inhibitors; apoferritin/1-aminoanthracene competitive binding, fluorescence; 350,000 compounds, 0.074% hits; AID 485281; also: nearly all actives have a fitted effect of over 20% in size
Target sequence (P02791 2-175 limits assumed): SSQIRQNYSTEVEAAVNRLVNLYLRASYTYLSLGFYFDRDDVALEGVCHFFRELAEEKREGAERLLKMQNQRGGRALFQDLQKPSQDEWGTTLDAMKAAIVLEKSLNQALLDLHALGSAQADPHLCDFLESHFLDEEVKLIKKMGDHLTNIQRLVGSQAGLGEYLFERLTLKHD
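Probe: 1-aminoanthracene (50% saturated, PBS). Protein: horse-spleen apoferritin, 10 uM. Incubation: 10 min, room temperature. Detection: 380 nm excitation, 535 nm emission. Analysis: normalized response, four-parameter Hill.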
ERG Ets-DNA blk: blocks human ERG Ets domain binding to DNA; P11308; fluorescence polarization, His-ERG Ets domain / labelled DNA; Potency, µM (highest dose often 76.9 µM), hits mostly inhibitors; 370,000 compounds, 0.028% hits; AID 624246; active = well fitted inhibition curve with a large enough effect in the polarisation, with a control signal flat; inconclusive = small, poorly fitted or top-dose-only effect, or effect the other way, or a change in a side signal; inactive = no such curve, though single readings can be large or run the other way; the % refers to the polarisation;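 also: polarization taken with two DNA probes labelled with fluorescein and Texas red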
Target sequence (P11308 whole entry, looked up, the tested form may be a part): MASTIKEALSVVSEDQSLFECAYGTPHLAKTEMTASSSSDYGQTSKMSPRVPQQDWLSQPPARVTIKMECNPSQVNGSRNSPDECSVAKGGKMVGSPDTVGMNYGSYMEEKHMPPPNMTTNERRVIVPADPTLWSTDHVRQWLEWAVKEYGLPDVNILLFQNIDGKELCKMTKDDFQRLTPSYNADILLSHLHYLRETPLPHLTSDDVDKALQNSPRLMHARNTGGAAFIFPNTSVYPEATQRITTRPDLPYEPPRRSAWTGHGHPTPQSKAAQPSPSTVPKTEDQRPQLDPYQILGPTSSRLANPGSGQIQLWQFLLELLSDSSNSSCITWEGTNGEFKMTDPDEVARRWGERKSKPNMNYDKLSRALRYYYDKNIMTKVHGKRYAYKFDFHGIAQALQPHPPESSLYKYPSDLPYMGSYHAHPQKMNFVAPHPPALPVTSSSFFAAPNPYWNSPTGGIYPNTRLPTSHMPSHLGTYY
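His-tagged ERG Ets domain (1 uM in the protein solution; 300mM KCl, 50mM Tris-HCl, 1mM EDTA, 1mM DTT, pH 7.5) received compound, then a probe mix of 5 nM fluorescein-DNA and 100nM Texas-615-DNA. Fluorescence polarization was read for both dyes.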
Hits are given with their value; - = inactive; ? = inconclusive; . = no result given. Unless noted, calls follow the shape of the dose curve; as a rule, active = well fitted curve in the direction sought with a large enough effect; inconclusive = small, poorly fitted or top-dose-only effect, or another doubt; inactive = no such curve, though single readings can be large; an effect the other way counts as inactive or inconclusive.

SMILES	CCT chaperon mod	Mm-Cpn inhibitor	Anesthetic bind	ERG Ets-DNA blk
CCC(=O)c1ccc(OCC(=O)Nc2cc(S(=O)(=O)N3CCCCC3)ccc2N2CCN(CC)CC2)cc1	-121	-	.	-
Cc1ccc(Cl)cc1N1C(=O)CC(Sc2ccccc2N)C1=O (configuration not stated)	-32.6	.	.	.
CCOC(=O)N1CCN(Cc2nc3cc(NC(=O)c4ccco4)ccc3n2C)CC1	-57.8	-	-	-
COc1nccnc1NS(=O)(=O)c1ccc(NC(=S)NC(=O)c2ccc(F)cc2)cc1	-	-	-	-
Cc1c(Cl)cccc1NC(=O)NC1CCCCC1	-40.3	-	-	-
CCOC(=O)c1ccc(NC(=O)CN2C(=O)c3cccnc3Oc3ccc(Cl)cc32)cc1	.	.	-	-
COCCNc1nc(-c2ccccc2CN(C)C)nc2ccccc12	.	.	-	.
CCCC1([C@H](O)C/C=C/[C@H]2[C@H](O)CC(=O)[C@@H]2CCCCCCC(=O)OC)CCC1	.	.	-	.
Cc1oc2cc(O)ccc2c(=O)c1-c1ccccc1	-	-	-	-
O=c1nc(SCc2ccc(Cl)cc2)nc(-c2ccccc2)[nH]1	-	-	-	-
CC(C)CN(C(=O)COC(=O)c1cc(=O)[nH]c2ccccc12)c1c(N)n(Cc2ccccc2)c(=O)[nH]c1=O	-30.1	.	.	-
C/C(N)=C(/C#N)C(=O)COC(=O)CC12CC3CC(CC(C3)C1)C2	-	-	17.8µM	-
O=C(CCC(=O)c1ccc(Cl)cc1)OCC(=O)c1ccccc1	-	-	13µM	-
O=c1c(-c2ccccc2)coc2c(CN3CCCC3)c(O)ccc12	-	44.7µM	-	-
COc1ccc(N(CC(=O)Nc2nccs2)S(=O)(=O)c2c(C)[nH]c(=O)[nH]c2=O)cc1	-37.3	-	-	-
CCN(CC)CCC(c1ccc(N(C)C)cc1)c1c(OC)cc(OC)c2c1OC(=O)CC2c1ccc(N(C)C)cc1 (configuration not stated)	.	.	-	.
CC1CC(C)CN(C(=O)c2cc3ccccc3o2)C1 (configuration not stated)	-	-	.	-
Cc1c(CC(=O)NCCc2ccccc2F)c(=O)oc2c(C)c3occ(C(C)(C)C)c3cc12	.	.	?	-
COc1ccc(NC(=O)C23CCC(C)(C(=O)O2)C3(C)C)cc1 (configuration not stated)	-	-	-	-
CCOC(=O)[C@H](CCc1ccccc1)N[C@@H](C)C(=O)N1[C@H](C(=O)O)C[C@H]2CCCC[C@@H]21	.	.	-	.
CN(C)c1ccc(-c2[nH][nH]c(=O)c2NC(=O)c2ccc3ccccc3n2)cc1	-	.	.	.
NNC(=O)c1cccn(Cc2ccc(Cl)cc2Cl)c1=O	-	-	-	-
CC(=O)c1cccc(NC(=S)NC(=O)c2ccc(Br)cc2)c1	-40.3	-	-	-
CSc1nsc(/C=C/Nc2ccc(O)cc2C)c1C#N	-	-	-	8.9µM
Cc1ccc(NC(=O)CCN2C(=O)C3C4CCC(C4)C3C2=O)cc1[N+](=O)[O-] (configuration not stated)	-	-	-	-
SMILES	CCT chaperon mod	Mm-Cpn inhibitor	Anesthetic bind	ERG Ets-DNA blk
CC1CC2C3CCC4=CC(=O)C=C[C@@]4(C)[C@]3(F)C(O)C[C@]2(C)[C@]1(O)C(=O)COP(=O)(O)O (some centres not stated)	.	.	-	.
O=C(CCCCCn1c(=S)[nH]c2ccc(N3CCOCC3)cc2c1=O)NCc1ccc2c(c1)OCO2	-57	-	-	-
CC1CCCC(NC(=O)COC(=O)c2ccc([N+](=O)[O-])o2)C1C (configuration not stated)	-64.2	-	.	-
O=C(COC(=O)CC12CC3CC(CC(C3)C1)C2)Nc1ncc(Cl)cc1Cl	-	-	20µM	-
Cc1nc(N2CCOCC2)c2nc(-c3ccccc3)n(CCCN(C)C)c2n1	.	.	-	.
CC(=O)NCCNC(=O)c1ccc(Sc2ccccc2)c([N+](=O)[O-])c1	-33.0	-	-	-
COc1ccc(-n2c3c(cc(C(=O)Nc4ccc(C)cc4)c2=O)C(=O)CCC3)cc1	-	.	.	-
O=C(NCCc1c[nH]c2ccccc12)C(=O)c1c[nH]c2ccccc12	-86.6	-	-	-
NC(=O)CSc1nnc(-c2cc3ccccc3o2)n1Cc1ccccc1	-62	-	-	-
C/C(N)=C(/C#N)C(=O)COC(=O)C1CCC(C(C)(C)C)CC1 (configuration not stated)	-	-	35.5µM	-
COc1ccc(-c2csc(NC(=O)CS(=O)(=O)c3ccccc3)n2)c(OC)c1	-	.	.	.
COC(=O)C(NC(=O)CCc1c(C)nc2c(-c3ccccc3)c(C)nn2c1C)C(C)C (configuration not stated)	.	.	-	-
COc1cc(C(=O)Nc2cccc(C)c2C)ccc1OCC(=O)N1CCOCC1	-34	-	.	-
Cc1cccc(NS(=O)(=O)c2ccc3c(c2)OCC(C(=O)N2CCCC2)O3)c1C (configuration not stated)	.	.	-	-
CN(C)C(=S)NC(C)(C)C	-	44.7µM	-	-
C[C@H](O)[C@@H]1CN2CCc3c([nH]c4ccc(-c5ccc6c(c5)OCO6)cc34)[C@@H]2C[C@@H]1N(C)C(=O)Nc1ccc(F)cc1	-	.	.	.
COc1ccc(C2CC(=O)c3c(O)cc(O[C@H]4OC(COC5OC(C)C(O)C(O)[C@@H]5O)C(O)C(O)C4O)cc3O2)cc1O (some centres not stated)	.	.	-	.
CCNC(=O)COC(=O)c1cc(=O)[nH]c2ccccc12	-34.7	-	-	-
O=C(NNC(=O)C12CC3CC(CC(C3)C1)C2)c1ccccc1O	-	-	.	.
CN(c1ccccc1)S(=O)(=O)c1cccc(C(=O)OCC(=O)NCc2ccco2)c1	-	-	-	-
CN(C)CCCN(C(=O)COc1ccc(Cl)cc1)c1nc2cc3c(cc2s1)OCO3	-35.1	-	-	-
COC(=O)c1sc(S(=O)(=O)N2CCC(C(N)=O)CC2)c(C(=O)OC)c1C	-33	-	-	-
CC(C)CCCC(C)CCCC(C)CCCC(C)C(=O)O (configuration not stated)	.	.	-	.
COc1ccc(C=C2c3ccccc3C(=O)c3ccccc32)cc1O	.	.	-	.
COc1cc(CNCc2ccccn2)ccc1OCc1ccc(Cl)cc1Cl	-	-	20µM	-
SMILES	CCT chaperon mod	Mm-Cpn inhibitor	Anesthetic bind	ERG Ets-DNA blk
CN(c1ccc(F)cc1)S(=O)(=O)c1ccc(Cl)c(C(=O)OCC(=O)NCc2ccco2)c1	-30.7	-	?	-
CCOC(=O)c1sc(N)c(C#N)c1CSc1nnc(C2CC2)n1N	-38.8	-	-	-
Nc1ccc(C23CC4CC(CC(O)(C4)C2)C3)cc1	-	-	14.1µM	-
O=C(Nc1nc(-c2ccc(S(=O)(=O)N3CCCCCC3)cc2)cs1)c1ccccc1	-	35.5µM	-	-
CC(=O)NS(=O)(=O)c1cccnc1Nc1ccc(Cl)c(Cl)c1	-	-	-	-
COc1ccc2cc(C#N)c(=O)oc2c1	.	.	-	.
COC(=O)[C@H]1C[C@@H]1[C@H](N)c1ccccc1	-49.4	-	-	-
Cc1cc(C)c(C#N)c(SCC(=O)c2cccs2)n1	-	-	-	-
CC(C)(C)OC(=O)CC12CCCCC1NC(=O)O2 (configuration not stated)	-49.2	-	-	-
N=c1sccn1CC(=O)Nc1cccc2ccccc12	-122	-	-	-

Bioassay records: PubChem BioAssay, National Center for Advancing Translational Sciences (NCATS)
